“And” between values parts separate entries of the source, which are not always exact repeats. Equal entries are not always repeated. The whole screen tested about 360,000 compounds, of which about 3,100 (0.86%) were called active.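 How the source made its calls: active means at least 50% inhibition at 5 µM, scaled per plate between neutral and stimulator controls; inactive means the rest.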 The entries come from a sample that favours actives as a whole.

The assay is described as follows: NF-kB reporter blockers in CF airway cells – cell-based, GFP fluorescence, uHTS, primary screen (AID 588850).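 Further: PAF is a Pseudomonas aeruginosa culture filtrate used as stimulus; plate controls were PAF-stimulated DMSO wells for no effect and unstimulated DMSO wells for full effect.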 To be noted: KKLEB NF-kB-GFP reporter, PAF-induced, GFP fluorescence overnight; at 5 µM; active compounds read high.
As to `O=C(Nc1cccnc1)c1noc2c1CCCCC2`, the inhibition is -3.7% (inactive).

Take `O=C(c1ccc(Cl)c(S(=O)(=O)N2CCCCCC2)c1)N1CCN(c2ccc(O)cc2)CC1`: the inhibition is 2.4% (inactive).

`CCN1CCN(C(=O)N(Cc2ccc(Cl)cc2)S(=O)(=O)c2ccc(C)cc2)CC1`: the inhibition is 3.2% (inactive).

Turning to `O=[N+]([O-])c1ccc(Oc2ccc(F)cc2Br)c2ccncc12`, the inhibition is 65% (active).

For `O=C(CNC(=O)c1ccccc1)NCC(=O)OCc1ccc(Cl)cc1`, the inhibition was -4.1% (inactive).

Consider `CCC1=C(OC(=O)N(CC)CC)N2C(=O)OC(=NCC3CC3)[C@]2(C)[C@H]2C1=CC[C@H]1C(=O)N(CC(=O)OC)C(=O)[C@H]12`, for which the inhibition is 7.9% (inactive).

Regarding `O=C(CSc1nnc(-c2ccoc2)o1)N1CCOCC1`, the inhibition was -7.3% (inactive).

In the case of `O=C(c1cc(COc2c(F)cccc2F)on1)N1CCSCC1`, the inhibition was 19% (inactive).

For the compound `COC(=O)Cc1c(O)ccn(Cc2cccc(C(F)(F)F)c2)c1=O`, the inhibition is -7.8% (inactive).

As for `CCN1C(=O)c2cccc3c(S(=O)(=O)Nc4ccccc4O)ccc1c23`, the inhibition was -71.5% (inactive).

For the compound `N#CCCC(C#N)(c1cccnc1)N1CCOCC1` (centres undefined), the inhibition is -15.6% (inactive).

Regarding `COc1ccc(/C=C(\C#N)C(=O)NCCCn2ccnc2)cc1`, the inhibition was 10.2% (inactive).

With `c1ccc(-n2cccc2)c(N2CCCCC2)c1`, the inhibition is 5.6% (inactive).

As for `COC(=O)/C=C\C(=O)Nc1cccc([N+](=O)[O-])c1`, the inhibition was 92.2% (active).

`O=C(NCc1ccc(F)cc1)c1cc(C2CCCCN2C(=O)c2ccccn2)on1` (centres undefined): the inhibition was 4.9% (inactive).

With `Cc1nn(-c2ccccc2)c(C)c1/C=N/NC(=O)CSc1nc2ccccc2c(=O)n1-c1ccccc1`, the inhibition was 23.3% (inactive).

`O=C(Nc1ccc(Cl)cc1)Nc1nnc(/C=C/c2ccccc2)s1`: the inhibition is 51.2% (active).

For `Cc1ccc(OC(=O)c2cncc(Br)c2)c(C)c1`, the inhibition was 1.1% (inactive).

Consider `OC[C@@H]1CN(Cc2ccc(Cl)cc2)C[C@H](n2cnc3c(NCc4ccncc4)ncnc32)O1`, for which the inhibition is -7.1% (inactive).

As for `O=C(Nc1cccc([N+](=O)[O-])c1)N1CCc2ccccc2C1`, the inhibition was 21.9% (inactive).

As to `COc1ccc(CNC(=O)C[C@H]2C[C@H](C(=O)N3CCOCC3)[C@@]3(CCC4CCCC4)c4[nH]c5ccc(Cl)cc5c4CCN3C2=O)cc1OC`, the inhibition is 8.2% (inactive).

Regarding `O=C(O)Cc1ccc(NCc2ccccc2Cl)cc1`, the inhibition was -14.4% (inactive).

In the case of `CC(c1ccco1)N(C(=O)COc1ccccc1[N+](=O)[O-])c1ccccn1` (centres undefined), the inhibition is 8.2% (inactive).

In the case of `Cc1ccc(NC(=O)Nc2nnc(-c3ccncc3)s2)cc1`, the inhibition was 68% (active).

Turning to `Oc1c(C(c2cccs2)N2CCN(c3ccc(F)cc3)CC2)sc2ncnn12` (centres undefined), the inhibition is 17.4% (inactive).

As for `CC(=O)c1cccc(-c2cnc3c(NC=O)cc(-c4ccc(N(C)C)cc4)cn23)c1`, the inhibition is 29.8% (inactive).

`COCCN(C(=O)CCC(=O)Nc1ccccn1)C(C(=O)NCCC(C)C)c1ccc(OC)cc1` (centres undefined): the inhibition was -7.9% (inactive).

Regarding `Cc1nc(N2CCN(c3ccccn3)CC2)c2c(C)c(C(=O)Nc3ccc(F)c(Cl)c3)sc2n1`, the inhibition is 36.8% (inactive).

As for `Cc1cccc(C)c1Cn1c(C)c(C(=O)NCc2cccc(Cl)c2)sc1=O`, the inhibition was 10.9% (inactive).

For the compound `CCN(CC)S(=O)(=O)c1ccc2c3c(cccc13)C(=O)S2`, the inhibition is 54.1% (active).

For the compound `CC[C@]1(O)C[C@@H]2CN(CCc3c([nH]c4ccccc34)[C@@](C(=O)OC)(c3cc4c(cc3OC)N(C)[C@H]3[C@@](O)(C(=O)OC)[C@H](OC(C)=O)[C@]5(CC)C=CCN6CC[C@]43[C@@H]65)C2)C1`, the inhibition was 57.6% (active).

For `C=CCN(c1ccc(C(N)=O)cc1)S(C)(=O)=O`, the inhibition was -12% (inactive).

`O=C(C1CCCO1)N1CCN(C(=S)NC2CC2)CC1` (centres undefined): the inhibition was 3.7% (inactive).

With `Cc1ccc(S(=O)(=O)N2CCCC2CO)cc1` (centres undefined), the inhibition is -11% (inactive).

As to `CN(CC(=O)Nc1ccc(OC(F)(F)F)cc1)C(=O)C1CCC1`, the inhibition is 6.5% (inactive).

Turning to `COc1cccc(NC(=O)COC(=O)c2ccc3ccccc3n2)c1`, the inhibition is 3.6% (inactive).

As for `CC(CN1CCCCC1)OC(=O)c1ccccc1Cl` (centres undefined), the inhibition is -7.9% (inactive).

`COc1cc2c3c(c1)/C(=C1/SC(=S)NC1=O)C(=O)N3C(C)(C)C=C2C`: the inhibition was 50.7% (active).

Regarding `Cc1cn(C2CC(O)C(CO)O2)c(=O)n(CCCc2ccccc2)c1=O` (centres undefined), the inhibition is 1.7% (inactive).

On to `CC1CCCCC1NC(=O)Cn1cnc2c1c(=O)n(C)c(=O)n2C` (centres undefined), for which the inhibition is 3.3% (inactive).

Turning to `COC(=O)c1c(C)[nH]c(C(=O)/C=C/c2ccc(Cl)cc2)c1C`, the inhibition was 3.1% (inactive).

With `Cc1ccc(S(=O)(=O)CCC(=O)OCC(=O)N(C)Cc2ccccc2)cc1`, the inhibition was 7.6% (inactive).

Turning to `COc1ccc(-c2ccc(CN3C(CC(C)C)C(=O)N(Cc4cn(CC5CCCCC5)nn4)CCS3(=O)=O)cc2)cn1` (centres undefined), the inhibition was 66.1% (active).

With `O=C1Nc2ccccc2/C1=C/c1ccnc2ccccc12`, the inhibition was 50.5% (active).

Regarding `C[C@]12C=CC(=O)C=C1CC[C@@H]1[C@@H]2C(=O)C[C@@]2(C)[C@H]1CC[C@]2(O)C(=O)CO`, the inhibition is 21.5% (inactive) and 6.7% (inactive).

For `COc1ccc(C2=Nn3c(nnc3-c3ccccc3OC)SC2)cc1OC1CCCC1`, the inhibition was 68.4% (active).

In the case of `COc1cccc(NCCC(=O)c2cccc([N+](=O)[O-])c2)c1`, the inhibition was -10.5% (inactive).

`O=C(O)c1ccccc1NC(=O)c1ccccc1-c1ccccc1C(=O)O`: the inhibition was 11.9% (inactive).

With `CCC(C)[C@H]1COCCS(=O)(=O)N1Cc1ccc(C)cc1` (some centres undefined), the inhibition is -9.6% (inactive).

Consider `O=C(Nc1ccccc1Cl)/C(Cl)=C(\Cl)S(=O)c1ccccc1` (centres undefined), for which the inhibition was 82.8% (active).

As to `COc1ccc(-c2cc(C(=O)n3cnc4ccccc43)c3ccccc3n2)cc1`, the inhibition is 5.5% (inactive).

Consider `O=C(N/N=C/c1cc(Br)c(O)c([N+](=O)[O-])c1)C(O)(c1ccccc1)c1ccccc1`, for which the inhibition is -3.5% (inactive).

As to `Clc1ccc(Cn2ncc3c(NCc4cccnc4)ncnc32)cc1`, the inhibition is -7.9% (inactive).

Take `CC1(C(=O)O)CCCN(C(=O)/C=C/c2ccccc2)C1` (centres undefined): the inhibition was -1.6% (inactive).

As to `Cc1cc(C)nc(S/C=C/C(=O)c2ccccc2)n1`, the inhibition is 71.8% (active).

With `c1csc(-c2nnc(COc3ncnc4sccc34)o2)c1`, the inhibition is 18.1% (inactive).

Consider `COc1ccc(N(CC(=O)N/N=C/c2cccc3c2OCCO3)S(=O)(=O)c2ccc(NC(C)=O)cc2)cc1`, for which the inhibition is -5.5% (inactive).

Turning to `CCCCc1nc(NCCN)c(C#N)c2c1CSC(C)(C)C2`, the inhibition was 2.5% (inactive).

With `COc1ccc(C(C(=O)NC2CCCCC2)N(C(=O)CCl)c2ccccc2Cl)cc1` (centres undefined), the inhibition is -13.3% (inactive).

As for `NS(=O)(=O)c1cccc(NC(=O)COC(=O)c2cc([N+](=O)[O-])ccc2N2CCCC2)c1`, the inhibition is 5.8% (inactive).

In the case of `COc1ccc(C(CCN(Cc2ccc(OC)c(OC)c2)C(=O)CCl)c2ccccc2)cc1` (centres undefined), the inhibition is 82.6% (active).

As to `O=C(CCCCCCCC(=O)N1CCCCC1)N1CCCCC1`, the inhibition is -8.3% (inactive).

As for `O=C1CCC(C(=O)N2CCN(c3ccccc3Cl)CC2)CN1CC1CCCCC1` (centres undefined), the inhibition is 25% (inactive).

In the case of `C/C(=N\NS(=O)(=O)c1ccc(Cl)cc1)c1ccc(NC(=O)c2ccco2)cc1`, the inhibition was -14% (inactive).

On to `COc1ccc(-c2cn[nH]c2-c2ccc(OC)cc2)cc1`, for which the inhibition is 88% (active).

Consider `COCOCCn1cc(CN2CCS(=O)(=O)N(Cc3ccc(-c4ccccc4)cc3)C(CC(C)C)C2=O)nn1` (centres undefined), for which the inhibition was 23.5% (inactive).

Take `Cc1c(Nc2nc3ccccc3nc2NS(=O)(=O)c2cccs2)c(=O)n(-c2ccccc2)n1C`: the inhibition was 9.5% (inactive).

For the compound `O=C(CC(O)(C(F)(F)F)C(F)(F)F)Nc1ccc(Cl)c(Cl)c1`, the inhibition was 62.4% (active).

Consider `COc1cccc(OC)c1C(=O)Nc1ccc(Cc2ccncc2)cc1`, for which the inhibition was -1.5% (inactive).

For the compound `Oc1cccc2cc(-c3ccncc3)cnc12`, the inhibition is 13.6% (inactive).

Turning to `C=C(C)C(=O)O[C@H]1C/C(C)=C\C(=O)/C=C(\C)[C@H](O)[C@@H]2OC(=O)C(=C)[C@@H]21`, the inhibition was 74.1% (active).

As to `COc1ccc(S(=O)(=O)N2CCN(CC(=O)N3CCNC3=O)CC2)cc1OC`, the inhibition was 0.2% (inactive).

Take `O=C(COC(=O)c1ccc(Cl)nc1)NCc1ccc2c(c1)OCO2`: the inhibition was -9.2% (inactive).

Regarding `CC[C@]1(O)CC2CN(CCc3c([nH]c4ccccc34)[C@@](C(=O)OC)(c3cc4c(cc3OC)N(C=O)[C@H]3[C@@](O)(C(=O)OC)[C@H](OC(C)=O)[C@]5(CC)C=CCN6CC[C@]43[C@@H]65)C2)C1` (some centres undefined), the inhibition was 53.6% (active).

As to `Cc1cccc(C)c1NC(=O)CCS(=O)(=O)c1cccc2nsnc12`, the inhibition was -15.6% (inactive).

Take `CC(C#N)(NC(=O)CN1CCN(S(=O)(=O)c2cc(C(F)(F)F)ccc2Cl)CC1)C1CC1` (centres undefined): the inhibition was 17.9% (inactive).

On to `COc1cc(C(=O)NCCOC(=O)c2cccc(N(C)C)c2)cc(OC)c1OC`, for which the inhibition is 3.4% (inactive).

On to `CN(C)c1ccnc2sc3c(=O)n(Cc4ccccc4)cnc3c12`, for which the inhibition was 80.2% (active).

As for `Cc1ccc(C2(C)NC(=O)N(CC(=O)Nc3ccccc3C(=O)N3CCCCC3)C2=O)cc1` (centres undefined), the inhibition was -4.5% (inactive).

With `COc1cc(C(=O)OC(C)C(=O)NCC2CCCCC2)cc(NC(=O)c2ccco2)c1OC` (centres undefined), the inhibition was -5.7% (inactive).

For the compound `COc1ccc(-c2cc(C(=O)N(C)CC(=O)Nc3ccccc3Cl)c3ccccc3n2)cc1OC`, the inhibition was 22.9% (inactive).

Turning to `Cc1cc(OCC(=O)N2CCN(c3ncccn3)CC2)ccc1Cl`, the inhibition is 1.3% (inactive).

On to `CC(C(=O)N1CCc2ccccc21)N(C)CC(=O)Nc1ccc(F)cc1` (centres undefined), for which the inhibition is -12% (inactive).

For the compound `COCCN(C(=O)CCC(=O)Nc1nccs1)C(C(=O)NCCC(C)C)c1ccc(F)cc1` (centres undefined), the inhibition is -16.8% (inactive).

On to `Cc1cccc(NC(=O)CCN2CC(C)CC(C)C2)c1` (centres undefined), for which the inhibition is 1.5% (inactive).

Take `CCOC(=O)C(C(=O)c1ccccc1)C(c1ccccc1)c1nccc2ccccc12` (centres undefined): the inhibition is 50.6% (active).

`COc1ccc(CCNC(=O)Nc2ccc3c(c2)c(=O)n(C)n3C)cc1OC`: the inhibition is 14.5% (inactive).

With `C=C1C(=O)[C@]23C[C@H]1CCC2[C@@]1(C)C(C[C@@H]3O)[C@](C)(C(=O)O)CC[C@@H]1O` (some centres undefined), the inhibition is 82.6% (active).

In the case of `CC(NS(=O)(=O)c1ccccc1)c1n[nH]c(=S)n1-c1ccccc1` (centres undefined), the inhibition was -11.4% (inactive).

For `COc1ccccc1C(=O)Nc1ccc(Nc2ccccc2)cc1`, the inhibition was 6.4% (inactive).

For the compound `COc1cc(OC)c(C(=O)NNC(=O)c2ccc(NS(=O)(=O)c3cccs3)cc2)cc1OC`, the inhibition was 0.1% (inactive).

Take `O=C(CSc1ncnc2scc(-c3ccccc3)c12)NCc1ccc2c(c1)OCO2`: the inhibition was 13.3% (inactive).

`COc1ccc(C(CC(=O)c2ccccc2)S(=O)(=O)c2ccccc2)cc1` (centres undefined): the inhibition was -3.5% (inactive).

For `O=C(c1cccnc1)N(c1cc2sc(=O)oc2c2ccccc12)S(=O)(=O)c1ccccc1`, the inhibition is 67% (active).

(Values after PubChem BioAssay AID588850 (Sanford-Burnham Center for Chemical Genomics, 2011).)
